# Results as given in publication PMC7826789 (International Journal of Molecular Sciences, 2021).
# Columns and labels:
# Conditions in all cases: Compound Concentration (nM):1000
# MRCKA = test system: T1, MRCKA
# T1 construct: gene CDC42BPA
# MRCKB = test system: T2, MRCKB
# T2 construct: gene CDC42BPB
# MST1R = test system: MST1R
# MST1 = test system: T3, MST1
# T3 construct: gene STK4
# MST2 = test system: T4, MST2
# T4 construct: gene STK3
# MST3 = test system: T5, MST3
# T5 construct: gene STK24
# MST4 = test system: MST4
# MTOR = test system: MTOR
# MUSK = test system: MUSK
# MYLK2 = test system: MYLK2
# MYLK4 = test system: MYLK4
# MYLK = test system: MYLK
# MYO3A = test system: MYO3A
# MYO3B = test system: MYO3B
# NDR1 = test system: T6, NDR1
# T6 construct: gene STK38
# NDR2 = test system: T7, NDR2
# T7 construct: gene STK38L
# NEK10 = test system: NEK10
# NEK11 = test system: NEK11
# NEK1 = test system: NEK1
# NEK2 = test system: NEK2
# 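Further: KINOMEscan scanMAX binding as percent activity remaining versus control; lower means stronger binding.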
Structure (SMILES),Percent Control (MRCKA) [%],Percent Control (MRCKB) [%],Percent Control (MST1R) [%],Percent Control (MST1) [%],Percent Control (MST2) [%],Percent Control (MST3) [%],Percent Control (MST4) [%],Percent Control (MTOR) [%],Percent Control (MUSK) [%],Percent Control (MYLK2) [%],Percent Control (MYLK4) [%],Percent Control (MYLK) [%],Percent Control (MYO3A) [%],Percent Control (MYO3B) [%],Percent Control (NDR1) [%],Percent Control (NDR2) [%],Percent Control (NEK10) [%],Percent Control (NEK11) [%],Percent Control (NEK1) [%],Percent Control (NEK2) [%]
Cc1cc(O)cc(C)c1/C=C/c1cncc(C(N)=O)c1 [GW435821X],100,100,100,100,100,100,69,100,100,100,100,97,100,100,99,100,100,100,100,100
CC1=C(C(=O)Nc2ccc3[nH]ncc3c2)C(c2ccc(Cl)c(Cl)c2)CC(=O)N1 (centres unmarked) [GSK299115A],100,75,91,90,94,70,66,100,100,100,91,100,88,90,21,67,72,86,84,97
COC(=O)Nc1nc2ccc(Oc3ccc(NC(=O)Nc4cc(C(F)(F)F)ccc4F)cc3)cc2s1.Cl [GW693917A],90,96,100,100,100,95,72,100,9.7,47,93,100,93,100,86,94,90,100,94,82
CN(C)CCNC(=O)Nc1ccc(N(C)c2ccnc(Nc3ccc(CS(C)(=O)=O)cc3)n2)cc1.Cl [GW830900A],95,96,100,100,100,91,66,97,78,100,100,100,99,92,86,100,87,100,92,90
Cl.O=S1CCN(Cc2ccc(-c3ccc4ncnc(Nc5ccc(OCc6ccccc6)c(F)c5)c4c3)o2)CC1 [GW576924A],100,100,100,100,100,100,100,100,100,100,100,100,100,100,99,100,100,100,93,100
NS(=O)(=O)c1ccc(Nc2ncc(-c3ccccc3)o2)cc1 [GW572399X],100,100,100,100,100,100,65,88,100,100,81,100,100,100,83,100,100,100,84,100
COc1cc(C)c(N(C)C(=O)CN(C)C)cc1Nc1nc(Nc2cccc(F)c2C(N)=O)c2cc[nH]c2n1 [GSK2219385],100,94,100,100,85,93,100,100,84,100,100,10,96,100,100,85,52,100,100,72
NS(=O)(=O)c1ccc(N/N=C2\C(=O)Nc3ccc(C(=O)NCCc4c[nH]cn4)cc32)cc1 [GW300660X],100,100,100,100,60,100,25,91,100,100,87,79,100,100,77,100,100,100,100,100
C[C@@H](Oc1cc(-n2cnc3ccc(OC4CCN(C)CC4)cc32)sc1C(N)=O)c1ccccc1Cl [GSK579289A],100,88,100,77,24,84,59,95,85,48,62,81,74,87,98,88,92,100,60,9.5
Nc1ncnc2occ(-c3ccc(NC(=O)Nc4cc(C(F)(F)F)ccc4F)cc3)c12 [GW770249X],100,100,100,100,83,82,59,100,1.4,83,100,100,9.7,15,94,100,100,100,89,77
